The text below walks through data of PubChem BioAssay AID1851 (National Center for Advancing Translational Sciences (NCATS), 2009).

SMILES strings stand for the structures. About 5,700 (36%) of roughly 16,000 compounds were called active. Roughly 24% stayed inconclusive and do not appear here. The list shows a part of the results. A number with no mark means an inactive call. Calls come from the whole dose curve; as a rule, active = well fitted curve in the direction sought with a large enough effect; inconclusive = small, poorly fitted or top-dose-only effect, or effect the other way; inactive = no such curve, though single readings can be large or run the other way.
% is set by controls: 0 for no effect and ±100 for the full control effect.

The target in the experiment is Cytochrome P450 1A2 (Homo sapiens) (UniProt P05177). Description: Cytochrome panel assay with activity outcomes. As to conditions: recombinant CYP, pro-luciferin dealkylation, luminescence, p450-cyp1a2; series mostly up to 57.1 µM; activity, negative = inhibition: at the top concentration.
Cytochrome P450 1A2 (Homo sapiens), sequence (P05177 whole entry, looked up): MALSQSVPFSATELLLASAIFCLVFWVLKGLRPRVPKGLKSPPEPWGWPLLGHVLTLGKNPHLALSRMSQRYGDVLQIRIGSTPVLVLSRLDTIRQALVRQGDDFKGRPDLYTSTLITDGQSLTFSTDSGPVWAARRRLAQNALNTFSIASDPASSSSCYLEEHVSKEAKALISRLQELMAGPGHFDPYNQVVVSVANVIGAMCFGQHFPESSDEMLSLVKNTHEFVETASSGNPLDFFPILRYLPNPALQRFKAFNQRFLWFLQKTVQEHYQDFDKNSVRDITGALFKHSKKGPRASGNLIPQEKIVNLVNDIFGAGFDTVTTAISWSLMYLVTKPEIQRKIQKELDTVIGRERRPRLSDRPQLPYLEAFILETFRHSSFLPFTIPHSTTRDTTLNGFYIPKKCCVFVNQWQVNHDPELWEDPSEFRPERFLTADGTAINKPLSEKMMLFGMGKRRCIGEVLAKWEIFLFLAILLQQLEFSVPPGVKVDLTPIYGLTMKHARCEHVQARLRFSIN
`COC(=O)c1c(-c2ccccc2)csc1NC(=O)CSc1ncnc2sc(C)c(C)c12`: the “activity, negative = inhibition” value was -28.3%.

As for `Nn1c(SCC(=O)N2CCOCC2)nnc1-c1ccccc1Cl`, the “activity, negative = inhibition” value was 0.0084%.

As to `CCc1cc2c(NCc3ccco3)ncnc2s1`, the AC50 was 2.51 µM (active).

With `Cc1c(Cl)cccc1NC(=O)CC1NCCNC1=O` (configuration not stated), the “activity, negative = inhibition” value was 0.636%.

With `O=C(c1ccc([N+](=O)[O-])cc1)n1nc(-c2ccccc2)nc1NCc1ccccc1`, the AC50 is 7.08 µM (active).

`Oc1cccc2ccc(SSc3ccc4cccc(O)c4n3)nc12`: the AC50 is 3.16 µM (active).

Take `COc1cccc(CNc2ccc(F)c(Cl)c2)c1O`: the “activity, negative = inhibition” value was -22.8%.

As to `C[C@](O)(c1ccccc1)c1nccc2ccccc12`, the activity, negative = inhibition was -17.4% [at 11.4 µM].

For the compound `FC(F)(F)c1cc(Sc2ccccc2)nc(-c2ccccn2)n1`, the AC50 is 0.891 µM (active).

For the compound `CC1CCN(C(NC(=O)c2ccco2)C(=O)c2ccccc2)CC1` (configuration not stated), the AC50 was 14.1 µM (active).

Turning to `C[N+]1(CCC(=O)c2ccco2)CC2CCC(CC2)C1` (configuration not stated), the activity, negative = inhibition is -10.2% [at 11.4 µM].

With `COc1ccc2[nH]cc(CCNc3ccnc(-c4cccnc4)n3)c2c1`, the AC50 is 0.251 µM (active).

For `Cc1nc2cnc(N3CCN(C)CC3)nc2n(Cc2cccs2)c1=O`, the AC50 is 12.6 µM (active).

As to `COC(=O)c1c(NC(=O)CC2Nc3ccccc3NC2=O)sc(C)c1C` (configuration not stated), the AC50 was 10 µM (active).

`COc1cccc(C(=O)N2N=C(c3cccc(OC)c3)CC2(O)C(F)(F)F)c1` (configuration not stated): the AC50 is 14.1 µM (active).

`CC(C)(C)n1nc2c(c1NC(=O)c1ccc(S(=O)(=O)N3CCCCC3)cc1)CS(=O)C2` (configuration not stated): the “activity, negative = inhibition” value is -29.6%.

Turning to `O=C1NCC2=C1C(c1ccc(Br)cc1)Nc1ccccc1N2` (configuration not stated), the AC50 is 17.8 µM (active).

Turning to `CCCn1nnnc1NC(=O)COc1ccc(Cl)cc1C`, the AC50 was 14.1 µM (active).

`COc1ccccc1-c1nnc(SCc2nc3ccccc3s2)n1C`: the AC50 was 14.1 µM (active).

In the case of `CN(C)S(=O)(=O)Oc1ccsc1C(=O)Nc1cccc(Cl)c1`, the AC50 was 1.41 µM (active).

Consider `c1cncc(-c2nccc(NCc3cccs3)n2)c1`, for which the AC50 was 0.2 µM (active).

Turning to `CCOc1ccccc1CNCCN1CCOCC1`, the “activity, negative = inhibition” value was 2.73%.

`O=c1c(-c2cccs2)nc2cncnc2n1Cc1ccccc1`: the AC50 was 2.51 µM (active).

For the compound `Nc1ncnc2c1nc(Sc1ccc(Cl)cc1)n2[C@@H]1O[C@H]2COP(=O)(O)O[C@@H]2[C@H]1O`, the “activity, negative = inhibition” value was -8.07%.

For the compound `Cc1cc(N2CCN(c3nc4ccccc4s3)CC2)n2ncnc2n1`, the AC50 is 15.8 µM (active).

Turning to `OCCN1CCN(C(=S)c2ccc(Br)cc2)CC1`, the “activity, negative = inhibition” value was -6.49%.

Consider `CCCc1nnc(SCC(=O)O)n1/N=C/c1ccc2c(c1)OCO2`, for which the AC50 was 15.8 µM (active).

Consider `O=C(Cn1c(SCC(=O)N2CCc3ccccc3C2)nc2ccccc21)NC1CCCC1`, for which the “activity, negative = inhibition” value is -25.7%.

`COCCNC(=O)c1ccc2c(c1)ncn2-c1ccc(F)c(F)c1`: the AC50 was 15.8 µM (active).

Regarding `Cc1ccccc1-c1cc(N(C)C)ncn1`, the AC50 was 2 µM (active).

In the case of `COc1ccc(CNC(=O)C2CC(c3cccc([N+](=O)[O-])c3)=NO2)cc1` (configuration not stated), the AC50 was 15.8 µM (active).

As to `O=C(O)[C@@H]1[C@@H](C(=O)NCc2cccnc2)[C@@H]2C=C[C@@H]1O2`, the activity, negative = inhibition is -0.421% [at 2.29 µM].

For the compound `Cc1cccc(OCC(=O)NNC(=O)CSc2ncc(C#N)c(N)n2)c1`, the “activity, negative = inhibition” value is -11.1%.

With `Cc1ccccc1/C=N\NC(=O)c1csnn1`, the AC50 was 1 µM (active).

For the compound `CC(C)CN1CC[C@@]2(CCCN(C(=O)c3csnn3)C2)C1`, the “activity, negative = inhibition” value was -16.6%.

With `Cc1cc(C2C(C#N)=C(N)OC3=C2C(=O)CC(C)(C)C3)c(C)s1` (configuration not stated), the “activity, negative = inhibition” value was -13%.

For `CCOC(=O)N1CCN(C(=O)c2ccc(OC)c(OC)c2)CC1`, the “activity, negative = inhibition” value is -0.0485%.

As to `COc1ccc(CNc2ccnc(-c3cccc(C#N)c3)n2)c(OC)c1`, the AC50 was 2.51 µM (active).

For the compound `Cc1noc(C)c1-c1cc(NCc2cccs2)ncn1`, the AC50 was 0.794 µM (active).

For `CC1(C)C(=O)C(c2ccccc2)=C2CN3C(=O)N(CCc4ccccc4)C(=O)C3(Cc3ccc(C(F)(F)F)cc3)C=C21` (configuration not stated), the “activity, negative = inhibition” value is -12.9%.

Consider `O=C(Nc1cccc([N+](=O)[O-])c1)c1ccc(CSc2ccccc2)cc1`, for which the “activity, negative = inhibition” value was -21.6%.

With `CCOC(=O)COc1c(OC)cc(Cl)cc1C1Nc2ccccc2C(=O)N1c1cccc(C)c1` (configuration not stated), the “activity, negative = inhibition” value is -11.9%.

Regarding `COc1ccccc1CCn1c(=O)c(-c2cccs2)nc2cncnc21`, the AC50 is 2 µM (active).

Take `Cc1ccc(-n2cnc(=O)c3cccnc32)cc1`: the “activity, negative = inhibition” value was -11.7%.

As for `CCCC1S/C(=N/N=C/c2ccc(OC)cc2)N(Cc2ccc(OC)cc2)C1=O` (configuration not stated), the “activity, negative = inhibition” value was -28.8%.

Turning to `O=c1c(-c2cccs2)nc2cncnc2n1Cc1ccc(F)cc1`, the AC50 is 2.51 µM (active).

`COc1ccc(CCN(C)CCc2ccc(OC)c(OC)c2)cc1OC`: the “activity, negative = inhibition” value was -18.9%.

For `O=C(Nc1ccc(Cl)cc1Cl)c1cccc(N2C(=O)C=CC2=O)c1`, the AC50 is 12.6 µM (active).

For `O=C(NCc1ccccc1)C(c1cccs1)N(Cc1cccs1)C(=O)c1cnccn1` (configuration not stated), the “activity, negative = inhibition” value is -3.61%.

`c1cncc(-c2ccc3ncnc(N4CCNCC4)c3c2)c1`: the AC50 is 1.26 µM (active).

For the compound `Cc1ccc(C(=O)NCCCN2CCOCC2)cc1N1CCCC1=O`, the “activity, negative = inhibition” value is -2.59%.

Regarding `O=C1OCCC1Sc1nnnn1-c1ccccc1` (configuration not stated), the “activity, negative = inhibition” value is -19.1%.

Turning to `CC(C)=NOC[C@@H](O)[C@@H]1O[C@@H]2OC(C)(C)O[C@@H]2[C@H]1O`, the activity, negative = inhibition was -4.07% [at 11.4 µM].

For `CCOC(=O)Nc1nc(-c2ccccc2)c(C)s1`, the AC50 is 0.2 µM (active).

Regarding `Cc1nc2cncnc2n(Cc2ccccc2)c1=O`, the AC50 is 12.6 µM (active).

Consider `OC1CC2CC[C@H](C1)N2CCCN1c2ccccc2Sc2ccc(Cl)cc21` (some centres not stated), for which the activity, negative = inhibition is -12.5% [at 11.4 µM].

In the case of `Cn1c(=O)c(-c2cc(F)cc(F)c2)nc2cnc(Oc3ccccc3)nc21`, the AC50 was 2 µM (active).

As for `CC(=O)N1CCC2(CC1)CCN(c1ccccn1)CC2`, the “activity, negative = inhibition” value was 1.45%.

Regarding `C=C[C@@]1(C)CC(=O)[C@@]2(O)[C@@]3(C)[C@H](O)CCC(C)(C)[C@@H]3[C@H](O)[C@H](OC(C)=O)[C@]2(C)O1`, the AC50 entry is “inactive”.

On to `CN(Cc1ccco1)c1ncnc2ccc(-c3ccccc3C#N)cc12`, for which the AC50 was 1 µM (active).

Regarding `Cc1cccc(C)c1NC(=O)C(c1ccc(Cl)cc1Cl)N1CCCCC1` (configuration not stated), the “activity, negative = inhibition” value is -22.8%.

For the compound `O=C(O)CSc1cc(-c2ccccc2)nc2ccccc12`, the activity, negative = inhibition is -4.67% [at 2.29 µM].
